Reference: PubChem BioAssay (NCATS)
Results filed as inconclusive are left out. A call without a number means that no potency is given here. Active and inactive are the calls of the source. The call rests on the fitted dose curve; in most records, active means well fitted cell-killing curve with a large enough effect; inconclusive means small, poorly fitted or top-dose-only effect, or effect the other way; inactive means flat fitted curve, though single readings scatter.

How the values were obtained:
Tov-21-G = assay: Primary qHTS to identify gynecologic anti-cancer compounds using libraries of approved drugs and bioactive compounds (AID 1345084); conditions: Gynecologic cancer cell panel viability, ATPlite luminescence, 48 h; series mostly up to 57.5 µM; further: nearly all actives have a fitted effect of over 55% in size
In short: (§1)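 Five-concentration response, 48 h; readout is ATP-driven luciferase luminescence.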

Tov112D = assay: as above; conditions: Gynecologic cancer cell panel viability, ATPlite luminescence, 48 h; series mostly up to 57.5 µM
In short: as §1

SMILES | Potency (Tov-21-G) | Potency (Tov112D)
CN(C)[C@@H]1C(=O)C(C(N)=O)=C(O)[C@@]2(O)C(=O)C3=C(O)c4c(O)cccc4C[C@H]3C[C@@H]12 | inactive | inactive
CCOC(=O)C(=O)CCCCCCl | inactive | inactive
Oc1cccc2[nH]ccc12 | inactive | inactive
Cc1c(N)cccc1C(F)(F)F | inactive | inactive
CCOc1ncc(F)c(=O)[nH]1 | inactive | inactive
CC(C)Cc1ccc(C(C)C(=O)OCc2ccccn2)cc1 (stereo unspecified) | inactive | inactive
Nc1c(I)cc(I)c(C(=O)N(CCC(=O)O)c2ccccc2)c1I | inactive | inactive
Cc1cccc(N(C)C(=S)Oc2ccc3c(c2)C2CCC3C2)c1 (stereo unspecified) | inactive | inactive
COc1cc2c(cc1OC)CN(C(=O)[C@H](C)N[C@@H](CCc1ccccc1)C(=O)O)[C@H](C(=O)O)C2 | inactive | inactive
Cc1ccc(C(C)OC(=O)C2(C)CCC(C(=O)O)C2(C)C)cc1 (stereo unspecified) | inactive | inactive
Cn1c(=O)c2c(ncn2CC(=O)O)n(C)c1=O | inactive | inactive
CN(C)CCCOC1(Cc2ccccc2)CCCCCC1 | inactive | inactive
COc1cc2c(cc1OC)C(=O)CC2 | inactive | inactive
O=C(O)c1cn(C2CC2)c2cc(Cl)c(F)cc2c1=O | inactive | inactive
C#Cc1ccc(-c2ccccc2F)cc1 | inactive | inactive
O=C(O)c1ccc(OCCN2CCCCC2)cc1 | inactive | inactive
CCCC(CCC)(C(=O)OCC)C(=O)OCC | inactive | inactive
CCCN(CCC)C(=O)C(CCC(=O)OCCCN1CCN(CCOC(=O)Cc2c(C)n(C(=O)c3ccc(Cl)cc3)c3ccc(OC)cc23)CC1)NC(=O)c1ccccc1 (stereo unspecified) | inactive | inactive
